# PubChem BioAssay (NCI)
# About 83,000 compounds went through this panel and 20% of them were active in at least one assay; those are over-represented in the sample as a whole.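 Percent growth is the endpoint: 0 to 100 indicates growth inhibition (40 means 60% inhibition), 0 means no net growth, and negative values indicate cell death.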 A number with no mark means an inactive call. The source made the active and inactive calls. Rule for the calls: active = growth percent below 10; inactive = the rest.
# Experiments:
# Assay in all cases: NCI-60 one-dose screen, 48 h (100 = growth as untreated, 0 = no growth, -100 = all killed)
# Conditions in all cases: 10 µM unless noted
# T-47D breast = tested on: T-47D breast
# BT-549 breast = tested on: BT-549 breast
# MDA-MB-435 melanoma = tested on: MDA-MB-435 melanoma
# SW-620 colon = tested on: SW-620 colon
# MCF7 breast = tested on: MCF7 breast
# HCT-116 colon = tested on: HCT-116 colon
# KM12 colon = tested on: KM12 colon
# HCC-2998 colon = tested on: HCC-2998 colon
Compound,growth (T-47D breast),growth (BT-549 breast) [%],growth (MDA-MB-435 melanoma),growth (SW-620 colon),growth (MCF7 breast),growth (HCT-116 colon),growth (KM12 colon),growth (HCC-2998 colon) [%]
CCOC(=O)/C(=C/CC/C(C)=C/CC/C(C)=C/CCc1ccoc1)CC(=O)N1CCCCC1,27.7%,88,34.1%,64.6%,32%,44.9%,49%,
CCOC1Oc2ccccc2C(=O)/C1=N/c1nccs1 (stereo not given),66.5%,77.1,104%,87.1%,79.1%,92.9%,93.5%,99.7
CC(=O)[C@H]1CC[C@H]2[C@@H]3C[C@H](C)C4=CC(=O)CC[C@]4(C)[C@H]3C(=O)C[C@]12C,87.5%,98,119%,98.6%,99.3%,93.1%,110%,
O=C(NCCNC(=O)Oc1cccc2ccccc12)Oc1cccc2ccccc12,71.7%,105,114%,102%,84.4%,99.7%,104%,
COc1cc(NC(=O)NCc2ccco2)ccc1-c1ccc(NC(=O)NCc2ccco2)cc1OC,40.9%,81.7,76.5%,72.6%,44.7%,35.2%,47.8%,
CC(NC(=O)Oc1cccc2ccccc12)c1ccccc1 (stereo not given),92.7%,106,102%,98.6%,87.8%,105%,99.8%,
CC(=O)OCC(=O)[C@@]1(O)CC[C@H]2[C@@H]3CCC4=CC(=O)CC[C@]4(C)[C@@]3(F)[C@@H](O)C[C@@]21C,109%,103,115%,98.3%,87.3%,106%,109%,
Cn1cnc([N+](=O)[O-])c1Sc1nc(N)nc2nc[nH]c12,47.2%,43.4,25%,50.7%,15.1%,23%,23.5%,19.6
Clc1ccc(C2=NN(c3ccc(Cl)cc3)C(c3cccc(Nc4ccnc5cc(Cl)ccc45)c3)C2)cc1 (stereo not given),79.8%,68.4,99.2%,90%,81.9%,55%,85.2%,94
COc1cccc(/C=N/Nc2nc3ccccc3s2)c1OC,67.5%,78.5,91.5%,96.7%,63.2%,42.5%,70.5%,
CCN(CC)c1ccc(N=C2C=CC(=O)C=C2NC(C)=O)cc1,82.5%,109,124%,89%,82.6%,97.9%,98.6%,
O=C1C=CC(=O)N1c1ccccn1,106%,104,116%,101%,100%,96.8%,107%,
Cc1[nH]ccc2cc3nc4ccccc4c3cc12,27.7%,60.3,33.9%,22.1%,7.1% (active),22%,29%,33.7
O=CNc1ccc2c(c1)Cc1cc([N+](=O)[O-])ccc1-2,29.1%,16.5,-27.9% (active),32.4%,16.3%,11.7%,13.9%,
C[C@@H]1C[C@@H]([C@@H](CC2CC(=O)NC(=O)C2)OC(=O)CC(=O)c2ccccc2)C(=O)[C@@H](C)C1,-2.63% (active),14.6,11.6%,15.1%,14.7%,5.68% (active),12%,
N#Cc1c(-c2ccccc2)cc(-c2ccccc2)n(CCC(=O)O)c1=O,44.1%,27.2,-9.89% (active),37.3%,35%,40%,34.5%,74.3
O=C(Oc1ccccc1)C(Br)C(Br)c1ccccc1 (stereo not given),94%,99.9,94.5%,-77% (active),49.5%,61.2%,71.9%,
c1ccc(CN=C(NCc2ccccc2)NCc2ccccc2)cc1,26.3%,82.2,66.9%,77.3%,36.5%,46.4%,62.6%,

Compound,growth (T-47D breast),growth (BT-549 breast) [%],growth (MDA-MB-435 melanoma),growth (SW-620 colon),growth (MCF7 breast),growth (HCT-116 colon),growth (KM12 colon),growth (HCC-2998 colon) [%]
COc1ccc(NS(=O)(=O)N2CCCCC2)cc1,95.3%,104,116%,98%,108%,103%,110%,
COc1ccc(CNC(=O)c2c(C)n([O-])c3ccc(OC)cc3[n+]2=O)cc1,115%,83.5,115%,107%,101%,106%,97.1%,
O=C(C(=O)c1cc(Br)ccc1O)c1cc(Br)ccc1O,8.38% (active),21.7,49.8%,66.5%,36.5%,40.3%,48.6%,
C[C@]12CCC(=O)C=C1CC[C@H]1[C@@H]3C[C@@H](O)[C@](O)(C(=O)CO)[C@@]3(C)C[C@H](O)[C@@]12F,103%,99.4,99.7%,95.5%,86.1%,90.6%,102%,
Cc1sc2nc3c4ccccc4c(NCCCN(C)C)nn3c(=O)c2c1C,85.2%,66.7,24.8%,-43.7% (active),23.8%,36.1%,31.5%,
Oc1c(Cl)cc(Oc2cc(Cl)c(O)c(CN3CCOCC3)c2)cc1CN1CCOCC1,69.7%,96.5,101%,98.3%,94.4%,87%,102%,
COc1ccc2ncccc2c1Cc1c(OC)ccc2ncccc12,59.8%,90.3,12.4%,40.5%,57%,59.2%,52.1%,
Clc1ccc2c(c1)C(Br)c1cc(Cl)cc(Cl)c1-2 (stereo not given),73%,87.3,85.7%,60.4%,69%,65.4%,98.3%,
COc1cc(/C=C\C(C)=N\Nc2ccccc2)ccc1O,68%,102,69.7%,106%,82.4%,91.4%,52.8%,
ICCC(c1ccccc1)(c1ccccc1)c1ccccc1,39.2%,54.6,35.9%,80.7%,35.1%,33.2%,57.7%,
O=C(NC1CCCCC1)c1ccc(Nc2ncnc3c2cnn3-c2ccccc2)cc1,76.8%,59.8,81.2%,72.9%,82.8%,37.6%,88.5%,
Cc1ccccc1NC(=O)NC(CC(N)=O)c1ccc2c(c1)nc(-c1cccc(Oc3ccc(C(C)(C)C)cc3)c1)n2CCCN1CCCCC1C (stereo not given),47.4%,93.7,-53.7% (active),-62.2% (active),-76.3% (active),-73.7% (active),-35.3% (active),
CC(NC(N)=S)c1ccccc1 (stereo not given),89.6%,118,106%,98.7%,94.5%,107%,104%,
O=C(CC(C(=O)c1ccccc1)N1CCN(Cc2ccccc2)CC1)c1ccccc1 (stereo not given),45.6%,101,109%,11.8%,52.1%,22.8%,101%,
COc1ccc(-c2cnc(SCC(=O)Nc3ccc(-c4nc5ccccc5s4)cc3)n2-c2ccc(OC)cc2)cc1,93.1%,108,114%,110%,47.4%,107%,113%,
O=C1NC(=O)/C(=C\c2ccco2)S1,95.4%,104,,100%,104%,108%,103%,116
CC[C@@H](C)/C=C(C)/C=C/C(O)=C1\C(=O)N[C@@H](Cc2ccc(OC(=O)[C@@](OC)(c3ccccc3)C(F)(F)F)cc2)C1=O,113%,88.8,101%,96.7%,99.8%,91%,91.1%,
